Screening results (PubChem)
The list is not random: actives were taken first. Their share in the collection is about 10%.
GLS inhibitor: inhibitors of human glutaminase (GLS) | O94925 | GLS enzymatic activity, qHTS titration | Potency, µM (series often up to 45.5 µM), inactives show at the highest dose activity change, negative = inhibition, most hits filed as inhibitors | hit rate 0.21% among 410,000; note: % is set by controls: 0 for no effect and ±100 for the full control effect
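Enzyme dispensed in phosphate buffer (45 mM, pH 8.2, 0.02% Tween-20), compounds pinned in, then 1 mM L-glutamine solution and the glutamate oxidase–HRP–Amplex Red mix added; fluorescence read immediately and again after 30 min at room temperature.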
HP1b chromo inh: inhibitors of HP1-beta chromodomain binding to methylated histone tails. P83916. AlphaScreen HP1-beta / biotin-H3K9me3 peptide binding. Potency, µM (top dose mostly 114 µM), without a hit: at the highest dose activity change, negative = inhibition, usual class: inhibitors. hit rate 0.56% among 390,000; note: nearly all actives have a fitted effect of over 70% in size
Target sequence (P83916 whole entry, looked up): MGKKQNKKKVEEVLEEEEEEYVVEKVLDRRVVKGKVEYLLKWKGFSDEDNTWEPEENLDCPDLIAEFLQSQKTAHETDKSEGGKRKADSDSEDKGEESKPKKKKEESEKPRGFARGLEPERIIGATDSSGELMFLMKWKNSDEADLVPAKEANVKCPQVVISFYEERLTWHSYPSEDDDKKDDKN
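HP1-beta protein (50 nM final) preincubated 30 min at room temperature with biotinylated H3(1-18)K9me3 peptide (50 nM) in PBS pH 7.4, 0.01% Tween-20, then compound added for 30 min. AlphaScreen streptavidin donor/nickel chelate acceptor beads (10 ug/mL final), 30 min dark, luminescence read.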
G9a inh: inhibitors of human histone lysine methyltransferase G9a; AID 504332; hit rate 8.8% among 350,000; Potency, µM (titrated, usually from 102 µM), for inactives: at the highest dose activity, negative = inhibition, usual class: inhibitors; G9a H3K9 monomethylation, AlphaScreen, 2 h; note: % is set by controls: 0 for no effect and ±100 for the full control effect; nearly all actives have a fitted effect of over 75% in size
Target sequence (Q96KQ7 913-1193 limits assumed): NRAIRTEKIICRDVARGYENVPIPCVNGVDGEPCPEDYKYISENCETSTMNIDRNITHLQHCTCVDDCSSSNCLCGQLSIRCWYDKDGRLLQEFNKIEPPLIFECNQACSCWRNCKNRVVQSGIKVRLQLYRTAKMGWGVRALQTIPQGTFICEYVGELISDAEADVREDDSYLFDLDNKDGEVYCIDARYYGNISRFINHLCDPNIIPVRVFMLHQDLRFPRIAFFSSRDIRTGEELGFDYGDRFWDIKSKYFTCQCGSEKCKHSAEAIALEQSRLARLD
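Using a bead-based AlphaScreen, monomethylated H3K9 product from 2 h room-temperature reactions (G9a 20 nM, peptide 500 nM, SAM 20 uM) was detected with 0.5 ug/mL rabbit anti-H3K9me1 antibody.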
JMJD2A Tudor inh: JMJD2A Tudor domain (human) inhibition; O75164; AlphaScreen JMJD2A-Tudor / H3K4me3 peptide binding; Potency, µM (series often up to 114 µM), without a hit: at the top dose activity change, negative = inhibition, hits mostly inhibitors; hit rate 4.4% among 390,000; AID 504339; note: % is set by controls: 0 for no effect and ±100 for the full control effect; nearly all actives have a fitted effect of over 50% in size
BAZ2B block: blocks human BAZ2B; Q9UIF8; AlphaScreen BAZ2B-H3K14Ac peptide displacement; Potency, µM (titrated, usually from 114 µM), for inactives: top-dose activity change, negative = inhibition, most hits filed as inhibitors; hit rate 4.4% among 360,000; AID 504333; note: % is set by controls: 0 for no effect and ±100 for the full control effect; nearly all actives have a fitted effect of over 60% in size
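BAZ2B 50 nM plus b-H3(5-23)K14Ac 50 nM, PBS pH 7.4/0.01% Tween-20, 30 min RT; compound added (max 110 uM), 30 min RT; streptavidin donor/Ni-chelate acceptor beads 10 ug/mL final, 20 min dark; AlphaScreen read.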
An asterisk follows results filed as active; ? = inconclusive; / = no result given; [ ] = dose if it differs, or a comment. Calls come from the whole dose curve; as a rule, active = well fitted curve in the direction sought with a large enough effect; inconclusive = small, poorly fitted or top-dose-only effect, or another doubt; inactive = no such curve, though single readings can be large; an effect the other way counts as inactive or inconclusive. Potency is the fitted concentration of half-maximal effect.

SMILES	GLS inhibitor	HP1b chromo inh	G9a inh	JMJD2A Tudor inh	BAZ2B block
CC(=O)c1ccc(N=c2scc(C)n2C(C)C)cc1	-14.7%	-17.3%	44.7µM*	?	?
Nc1ncnc(Oc2cccc3cccnc23)c1[N+](=O)[O-]	0.9%	31.4%	?	-0.7%	44.7µM*
COc1ccccc1C(=O)C1CCCN(C(=O)c2ccccc2C(C)=O)C1 (centres undefined)	-2.7%	26.2%	-8.8%[12.7 µM]	-7.6%	0.4%
COc1ccc(-c2ccc(SCC(=O)c3cccs3)nn2)cc1OC	-12.3%	5.3%	50.1µM*	-13.5%	-23.1%
NNc1ncnc2scc(-c3ccc(Cl)cc3)c12	-4.7%	-1.6%	1.8%	-35.6%	70.8µM*
COC(=O)c1ccccc1NC(=O)COC(=O)c1cccnc1	3.5%	21.6%	2.1%[2.33 µM]	-5.8%	1.3%
O=C(c1ccc(NS(=O)(=O)c2ccc(Cl)cc2)cc1)N1CCOCC1	-7.1%	29.0%	11.8%	-6.7%	0.6%
Cc1ccc(S(=O)(=O)Nc2c(O)c3ccccc3oc2=O)cc1	-11.1%	46.3%	28.2µM*	-13.8%	-3.3%
O=C(OCCN1CCCCC1)c1cccc(F)c1	1.7%	61.6%	?	-16.0%	-17.5%
O=C(c1nc2ccccn2c1CN1CCN(c2ccccc2O)CC1)N1CCCC1	3.55µM*	11.3%	/	-23.7%	?
O=C(Nc1ccccc1N1CCCC1)C1CCN(C(=O)c2ccc(F)cc2)CC1	27.8%	2.6%	50.1µM*	-19.2%	7.1%
COc1ccccc1-c1c(C(F)(F)F)oc2c(CN3CCCCC3C)c(O)ccc2c1=O (centres undefined)	-5.6%	14.4%	7.0%[59 µM]	-14.4%	-1.3%
O=C(COc1ccc(S(=O)(=O)NCc2ccccc2)cc1Cl)NCc1ccncc1	-17.4%	32.7%	?	-8.1%	-22.9%
COC(=O)C1=C(C)NC(=O)/C1=C\c1cc(C)n(-c2cccc(C)c2)c1C	15.4%	20µM*	-1.6%[12.7 µM]	44.7µM*	39.8µM*
CC(C(=O)Nc1ncc([N+](=O)[O-])s1)N1C(=O)c2ccccc2S1(=O)=O (centres undefined)	4.4%	-9.4%	11.2µM*	20µM*	-36.1%
COc1ccccc1CNC(=O)COC(=O)c1ccncc1	-8.5%	40.5%	/	-4.8%	/
Cc1cc(C(=O)COC(=O)c2cc(Cl)c(O)c(Cl)c2)c(C)n1C	?	?	-0.9%[12.7 µM]	50.1µM*	50.1µM*
COc1ccc(C(=O)CSc2nnc(-c3cnccn3)n2Cc2ccco2)cc1	7.2%	9.2%	?	?	?
COc1cc(/C=N/NC(=O)c2cc(-c3cccn3C)n[nH]2)cc(OC)c1OC	19.0%	-32.4%	/	?	39.8µM*
CCCCn1c2ccc(F)cc2c2nnc(NN)nc21	9.6%	18.9%	50.1µM*	-34.2%	-24.1%
c1ccc(NCCCNc2ccccc2)cc1	27.5%	-32.3%	?	?	50.1µM*
CCOC(=O)[C@]12CCCC=C1N(Cc1ccc(Cl)cc1Cl)C(=O)[C@H](CC(=O)N1CCCC1)C2	7.9%	/	/	/	/
Cc1cc(/C=C2\C(=N)N3N=C(c4ccco4)SC3=NC2=O)c(C)n1Cc1ccccc1	0.0%	-23.3%	28.2µM*	44.7µM*	?
Cc1ccc(N=C2NC(=O)CS2)c(C)c1	-9.7%	25.4%	-0.9%[59 µM]	4.9%	-2.3%
CN(CC(=O)Nc1ccccc1Br)C(=O)c1cc(Cl)nc2ccccc12	0.2%	28.1%	16.8%[12.7 µM]	-17.0%	-4.6%
SMILES	GLS inhibitor	HP1b chromo inh	G9a inh	JMJD2A Tudor inh	BAZ2B block
Cc1ccc(N2CC(C(=O)Nc3nnc(SCC(=O)N4CCOCC4)s3)CC2=O)cc1 (centres undefined)	3.8%	35.2%	44.7µM*	-8.1%	-1.2%
CCc1cccc(Nc2c([N+](=O)[O-])cc(C(=O)N3CC(=O)Nc4ccccc43)cc2[N+](=O)[O-])c1	16.1%	?	25.1µM*	?	10µM*
CCCn1cc(S(=O)(=O)CC(=O)N2CCc3ccccc32)c2ccccc21	20.7%	-15.7%	?	?	-30.7%
Clc1ccccc1-c1ncc2ccccn12	-0.7%	?	?	17.8µM*	56.2µM*
O=C(Cc1cccs1)N(c1ccc(Br)cc1)C1C=CS(=O)(=O)C1 (centres undefined)	0.0%	-4.9%	3.5%	20µM*	-15.9%
COc1cccc(OC)c1C(=O)Nc1ccccc1NC(=O)c1c(OC)cccc1OC	1.7%	-2.6%	79.4µM*	-8.0%	-0.7%
Cc1ccc([N+](=O)[O-])cc1N=C(c1cccc([N+](=O)[O-])c1)N1CCOCC1	-16.5%	-11.1%	3.9%[0.0925 µM]	-16.8%[11.4 µM]	-9.3%
COc1ccc(NC(=O)c2ccco2)cc1NC(=O)c1cccc(OC(C)C)c1	6.9%	1.9%	1.3%[0.501 µM]	-22.2%	-34.2%
CC1COCC(C)N1C(=O)c1cccnc1 (centres undefined)	-5.6%	/	/	/	/
Cc1nc2nc(SCC(=O)O)nn2c(C)c1Cc1ccccc1Cl	2.8%	38.1%	28.2µM*	6.8%	7.6%
Cc1cc(COc2ccccc2O)on1	13.9%	46.5%	70.8µM*	1.6%	6.4%
O=C(Nc1ccc(-n2nncc2-c2ccccc2)cc1)c1cccc(F)c1	6.5%	28.1%	9.1%[59 µM]	-15.3%	-18.4%
Nc1nc(=S)c2ncn(C3CCCC3)c2[nH]1	?	?	19.2%[0.501 µM]	50.1µM*	?
Cc1ccc(C(=O)C(NC(=O)c2ccco2)Nc2sc3c(c2C(N)=O)CCCC3)cc1 (centres undefined)	/	/	12.6µM*	/	?
O=C(NCc1ccccn1)C(=O)Nc1ccccc1	-2.8%	31.6%	-2.5%	-18.3%	1.3%
Cc1cc(Br)ccc1NCc1ccccn1	16.5%	15.8µM*	?	3.16µM*	15.8µM*
O=C1c2nc3cc(-c4ccccc4)[nH]n3c(=O)c2CN1Cc1ccccc1	-7.5%	59.3%	/	10.2%	4.1%
COc1ccccc1N(CC(=O)NCCc1ccccc1)C(=O)CCC(=O)Nc1nccs1	-25.4%	10.4%	23.2%[59 µM]	-12.7%	3.5%
CCOc1ccc2ncc(C(=O)c3ccc(OC)cc3)c(N3CCN(CC)CC3)c2c1	5.3%	11.6%	44.7µM*	-32.9%	?
CC1CCCCC1NC(=O)Cn1c(=O)oc2cc(S(=O)(=O)N3CCCC3)ccc21 (centres undefined)	-15.4%	13.2%	/	-18.6%	?
COc1ccc(NC(=O)Nc2ccc(Cc3ccncc3)cc2)c(OC)c1	9.2%	?	?	?	50.1µM*
C=CCn1cnc2c(sc3nc(C)cc(C)c32)c1=O	2.3%	42.4%	-9.0%	-16.6%	-0.7%
COc1ccc(NS(=O)(=O)c2cccc3nonc23)c(OC)c1	-2.6%	-12.9%	39.8µM*	-25.2%	?
